# Reference: PubChem BioAssay (EPA / NIEHS)
# More than one record can exist for a structure, and the calls need not agree. The source made the active and inactive calls. How the source made its calls: active means hit-call score of the fitted dose curve at least 0.9, where 1 is the maximum; inactive means score below 0.9.
# Experiment: CCTE_Shafer_MEA_dev_network_spike_peak: CCTE's Neural Network Formation Assay for Mean Number of Electrodes in Network Spike, Shafer Lab (AID 2284049)
# Description: CCTE_Shafer_MEA_dev assay is conducted using Axion Biosystems 48 well microelectrode array (MEA) plates and Maestro recording system. Each well of the MEA plate contains a grid of 16 microelectrodes embedded in the culture surface. Electrically active cells, such as neurons, can be cultured over the electrodes, and electrical activity in these cells can be recorded extracellularly. The spontaneous firing of neurons is captured from each electrode on a microsecond timescale providing both temporally and spatially precise data. […] The CCTE_Shafer_MEA_dev assay uses primary cultures of rat cortical neurons. Recordings are made on days post-plating 5, 7, 9 and 12. As these cultures mature over time, neural networks develop functional activity and form cohesive networks in which electrical activity can be highly coordinated. CCTE_Shafer_MEA_dev_network_spike_peak is 1 of 19 assay components of the CCTE_Shafer_MEA_dev assay. It measures the average number of electrodes participating at the peak of a network spike (the peak of a temporally-clustered group of action potential firing across multiple electrodes) during a recording in a microelectrode array (MEA) using Axion Biosystems Maestro 768 channel amplifier with the AxIS adaptive spike detector. To collapse across multiple recordings made on days post-plating 5, 7, 9 and 12, the trapezoidal area-under-the-curve of the component is calculated.Data from the assay component CCTE_Shafer_MEA_dev_network_spike_peak was analyzed into 1 assay endpoint. This assay endpoint, CCTE_Shafer_MEA_dev_network_spike_peak, was analyzed in the negative analysis fitting direction relative to DMSO as the negative control and baseline of activity. Using a type of functional reporter, gain or loss-of-signal activity can be used to understand electrical activity.
# On the day prior to culture, each well was coated thoroughly with 150 uL of 0.05% polyethyleneimine (PEI, Sigma Cat P3143) in 50 mM HEPES (Sigma Cat H7523) at a pH of 8. The plate was incubated at 37C for one hour. PEI was rinsed out with 500 uL of sterile water three times. Plates were stored at 4C until the day of culture. This culture was plated at a seeding density of 1.5 x 10^5 cells/well on a 48-well MEA plate, prepared as described above. Cells were administered via a 25 uL media/laminin ([…]; Sigma Cat L2020-1MG) drop directly onto the microelectrode array, as adding the cells with the laminin results in better attachment than pre-coating with laminin. After 2 hours, an additional 475 uL of cortical media was added and the cells returned to the incubator. Exposure starts at day 0 of plating and is continued over twelve days of network development until the experiment is terminated. Cells are fed with fresh medium on DIV 5 and 9, following the recordings on those days. The entire volume of media in the well is exchanged and any vehicle or compound treatment is renewed. Complete details are found in OP-NHEERL/ISTD/SBB/TJS/2015-03-r0 (available on request, email shafer.tim@epa.gov). Measurement of the electrical activity is non-invasive, and recordings can be made from the same plate over multiple different days of the culture. In cortical neurons, this allows for the measurement of extracellular action potentials over the period during which networks form in the MEA plate.
Compound,outcome,AC50
O=C(F)C(F)(F)C(F)(F)C(F)(F)C(F)F,inactive,–
Nc1ccn([C@@H]2O[C@H](CO)[C@@H](O)C2O)c(=O)n1 (some centres not stated),–,0.329 µM (active)
O=C(C=C(O)C(F)(F)F)C(F)(F)F,inactive,–
O=C(CC(=O)C(F)(F)C(F)(F)C(F)(F)F)c1cccs1,–,7.42 µM (active)
FCOC(C(F)(F)F)C(F)(F)F,inactive,–
NC(C(F)(F)F)C(F)(F)F,inactive,–
O=C(O)C(F)(F)OC(F)(F)C(F)(F)OC(F)(F)C(F)(F)OC(F)(F)C(F)(F)C(F)(F)C(F)(F)F,inactive,–
O=C(F)C(F)(F)C(F)(F)C(F)(F)C(=O)F,inactive,–
CN(Cc1cnc2nc(N)nc(N)c2n1)c1ccc(C(=O)N[C@@H](CCC(=O)O)C(=O)O)cc1,–,0.0279 µM (active)
O=P(O)(O)CCC(F)(F)C(F)(F)C(F)(F)C(F)(F)C(F)(F)C(F)(F)F,inactive,–
FC(F)=C(F)C(F)(F)C(F)(F)C(F)(F)C(F)F,inactive,–
OCC(F)(F)C(F)(F)C(F)(F)C(F)(F)C(F)(F)C(F)(F)C(F)(F)C(F)(F)C(F)(F)C(F)(F)C(F)(F)F,inactive,8.24 µM (active)
O=C1NS(=O)(=O)c2ccccc21,inactive,–
O=CC(F)(F)C(F)(F)C(F)(F)F,inactive,–
CN(CCO)S(=O)(=O)C(F)(F)C(F)(F)C(F)(F)C(F)(F)C(F)(F)C(F)(F)C(F)(F)C(F)(F)F,inactive,–
O=P(O)(O)CCC(F)(F)C(F)(F)C(F)(F)C(F)(F)C(F)(F)C(F)(F)C(F)(F)C(F)(F)F,–,4.22 µM (active)
CN(C)CCOC(c1ccccc1)c1ccccc1,–,10 µM (active)
O=C(O)CCC(F)(F)C(F)(F)C(F)(F)C(F)(F)C(F)(F)F,inactive,–
O=CC(F)(F)C(F)(F)C(F)(F)C(F)F,inactive,–
COC(=O)C(F)(F)C(F)(F)C(F)(F)C(F)(F)C(F)(F)F,inactive,–
COC(=O)C(F)(F)C(F)(F)C(F)(F)F,inactive,–
CC(C)c1c(C(=O)Nc2ccccc2)c(-c2ccccc2)c(-c2ccc(F)cc2)n1CC[C@@H](O)C[C@@H](O)CC(=O)O,–,0.00641 µM (active)
CC(=O)Nc1ccc(O)cc1,inactive,–
C=CC(F)(F)C(F)(F)C(F)(F)C(F)(F)F,inactive,–
O=C(OC(=O)C(F)(F)C(F)(F)F)C(F)(F)C(F)(F)F,inactive,–
O=C(CCCN1CCC(O)(c2ccc(Cl)cc2)CC1)c1ccc(F)cc1,–,2.02 µM (active)
